The list is not random: actives were taken first. Their share in the collection is about 1.6%.
KCNQ2 block = blocks the rat KCNQ2 potassium channel; actives 1.1% (n = 310,000); O88943; B-score at 10 µM; CHO-K1 KCNQ2, FluxOR thallium flux, 20 min; active compounds read low;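 active = fluorescence ratio B-score at most minus 3 library SDs, with starting brightness B-score within 2 library SDs, cut at about -5.5 in these data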
Target sequence (O88943 whole entry, looked up): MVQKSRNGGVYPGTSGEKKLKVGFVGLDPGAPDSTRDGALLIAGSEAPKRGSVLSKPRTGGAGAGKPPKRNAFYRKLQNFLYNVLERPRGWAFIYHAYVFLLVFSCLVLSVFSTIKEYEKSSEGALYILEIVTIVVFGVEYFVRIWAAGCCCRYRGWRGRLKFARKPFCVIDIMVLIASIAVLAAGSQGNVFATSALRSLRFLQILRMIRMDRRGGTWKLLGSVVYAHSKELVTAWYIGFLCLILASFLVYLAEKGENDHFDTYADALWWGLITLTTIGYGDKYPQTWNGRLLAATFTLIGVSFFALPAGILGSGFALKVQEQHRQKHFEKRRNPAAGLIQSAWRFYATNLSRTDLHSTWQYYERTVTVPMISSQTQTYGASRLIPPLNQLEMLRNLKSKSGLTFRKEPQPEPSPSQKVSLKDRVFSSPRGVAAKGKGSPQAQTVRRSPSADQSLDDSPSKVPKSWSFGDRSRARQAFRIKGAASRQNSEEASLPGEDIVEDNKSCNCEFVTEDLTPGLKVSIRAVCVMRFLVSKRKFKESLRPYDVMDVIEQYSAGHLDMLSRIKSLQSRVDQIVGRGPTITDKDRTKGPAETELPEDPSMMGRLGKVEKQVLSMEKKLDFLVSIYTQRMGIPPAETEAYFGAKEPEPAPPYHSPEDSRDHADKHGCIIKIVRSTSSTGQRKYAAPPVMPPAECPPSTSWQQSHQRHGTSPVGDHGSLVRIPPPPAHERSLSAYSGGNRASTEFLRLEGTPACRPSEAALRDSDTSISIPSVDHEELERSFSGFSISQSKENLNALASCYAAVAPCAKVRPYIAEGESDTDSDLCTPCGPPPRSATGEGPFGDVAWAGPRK
KCNQ2 enhance = KCNQ2 (rat) channel potentiation | AID 2239 | B-score at 10 µM | CHO-K1 KCNQ2, FluxOR thallium flux fluorescence; active compounds read high | O88943 | actives 0.54% (n = 310,000);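 active = fluorescence ratio B-score at least 3 SD of library B-scores, with initial fluorescence B-score within 3 of them, cut at about 5.3 in these data; same plate scores as AID 2156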;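 also: B-score of peak minus minimum over baseline fluorescence ratio after K+ and Tl+ stimulus; positive B-score means potentiation of KCNQ2 with more thallium influx and brighter signal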
Kir21 conf inh = confirmation of mouse Kir2.1 potassium channel inhibitors. Tl flux remaining, % of negative control (active compounds read low), % at 10 µM. actives 41% (n = 2,300). Kir2.1-expressing cells, FluxOR thallium flux fluorescence; active compounds read low. AID 2032. shares compounds with KCNQ2 enhance;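 active = Primary-screen hit whose thallium flux fell at least 3 control SD below untreated wells in both duplicates, with normal baseline fluorescence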
HEK293 ctr = parental HEK293 activity in Kir2.1 inhibitor counter-screen | shares compounds with KCNQ2 enhance | actives 19% (n = 2,300) | AID 2105 | FluxOR signal as % of negative control (100 = no effect), % at 10 µM | parental HEK293 cells, FluxOR thallium flux fluorescence; 0% = unstimulated blank wells;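 active = dye signal at least 3 control SD above or below untreated wells in both duplicates, raw fluorescence within 3, either direction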;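 also: percent is based on the flux ratio of peak minus minimum fluorescence over baseline F0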
CHO-K1 Tl ctr = alters thallium flux in parental CHO-K1 cells, KCNQ2 counter-screen | shares compounds with KCNQ2 enhance | FluxOR thallium flux fluorescence; zero = vehicle mean+3SD, 100% = vehicle-minus-blank window | activity increase over 3SD of controls, % at 10 µM | actives 43% (n = 1,200) | AID 2282;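 active = signal rise of at least 3 SD above the untreated control mean, in both duplicate wells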;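 also: counter screen of KCNQ2 potentiator hits so any rise reflects channel-independent effects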
KCNQ1 pot spec = tests whether KCNQ2 potentiators also act on human KCNQ1; shares compounds with KCNQ2 enhance; CHO KCNQ1 stable, FluxOR thallium flux fluorescence; beyond 3SD, as % of vehicle-control signal; activation over 3SD threshold, % at 10 µM; actives 28% (n = 1,200);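 active = fluorescence ratio rise of at least 3 SD of vehicle wells above their mean, in both replicate wells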
KCNQ2 pot conf = rat KCNQ2 channel potentiator confirmation. shares compounds with KCNQ2 enhance. CHO-KCNQ2 cells, FluxOR thallium flux fluorescence. potentiation, less the hit threshold, % at 10 µM. actives 68% (n = 1,200);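 active = fluorescence ratio rising 3 SD or more over the vehicle control mean in both replicates, plus primary screen hit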;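 also: peak minus minimum thallium fluorescence divided by baseline after K/Tl stimulus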
Kir21 spec = mouse Kir2.1 off-target activity of KCNQ2 potentiators; shares compounds with KCNQ2 enhance; HEK293 Kir2.1, FluxOR thallium flux fluorescence; activity over 3SD threshold, % at 10 µM; actives 2% (n = 1,200); AID 2345;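 active = fluorescence ratio rise of at least 3 SD above the vehicle-control mean, seen in both replicates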
Each line names hits and unclear results; the compound was inactive in the other large screens (follow-up assays come after a bar, where shown).

Cc1ccc(OCC(=O)N2CCCCCCC2)cc1C	none (no result: KCNQ2 enhance)
O=C(CS(=O)CC(=O)Nc1ccc(Cl)cc1)NCC1OCCc2ccccc21 (centres undefined)	none
Nc1cccnc1Oc1ccc(F)cc1	none
Oc1ccc(N=Nc2ccc3c(c2)OCCO3)c2ncccc12	KCNQ2 enhance 11.6 | Kir21 conf inh inactive | HEK293 ctr inactive | CHO-K1 Tl ctr 2.9 | KCNQ1 pot spec inactive | KCNQ2 pot conf inactive | Kir21 spec inactive
CCCCCN=C(N)N/N=C/c1c[nH]c2ccc(OC)cc12	KCNQ2 enhance 8.8 | Kir21 conf inh inactive | HEK293 ctr inactive | CHO-K1 Tl ctr 51 | KCNQ1 pot spec inactive | KCNQ2 pot conf inactive | Kir21 spec inactive
O=C(N/N=C/c1ccc([N+](=O)[O-])cc1)c1cccnc1	none (no result: KCNQ2 enhance)
COc1ccc(CCNc2c([N+](=O)[O-])c(=O)oc3ccccc23)cc1OC	none (no result: KCNQ2 enhance)
COc1cccc(NC(=O)NCCCCc2ccccc2)c1	none
Oc1ccccc1CNc1cccc2cccnc12	none (no result: KCNQ2 enhance)
COc1ccccc1CNCC(c1ccccc1)c1ccccc1	none (no result: KCNQ2 enhance) | Kir21 conf inh 48% | HEK293 ctr inactive
Cc1cc(-c2ccccc2N)n[nH]1	none
CC(NC(=O)c1ccc(F)cc1)C1CC2CCC1C2 (centres undefined)	none (no result: KCNQ2 enhance)
CCOc1cc2c3c(c1)C(C)=CC(C)(C)N3C(=O)C2=O	none
CSc1ccc(CN2CCC(CO)(CCOc3ccccc3)CC2)cc1	none | Kir21 conf inh 42% | HEK293 ctr inactive
Cc1oc(-c2ccccc2F)nc1CN1CCC(C(=O)NC2CCCCCCC2)CC1	none (no result: KCNQ2 enhance)
COc1cc(C(=O)NCCCNc2nc3cc(C)c(C)cc3cc2C#N)cc(OC)c1OC	none (no result: KCNQ2 enhance)
C/C(=N\NC(=O)C1COc2ccccc2O1)c1ccc(N2CCOCC2)cc1 (centres undefined)	KCNQ2 enhance 9.24 | Kir21 conf inh inactive | HEK293 ctr inactive | CHO-K1 Tl ctr 26.3 | KCNQ1 pot spec inactive | KCNQ2 pot conf inactive | Kir21 spec inactive
CCCCCCCCC[n+]1cccc2c3ccccc3ccc21	none (no result: KCNQ2 enhance) | Kir21 conf inh 6.5% | HEK293 ctr inactive
CCOC(=O)C1=C(COCCN)NC(C)=C(C(=O)OC)C1c1ccccc1Cl (centres undefined)	none (no result: KCNQ2 enhance)
O=C(N/N=C/C(Br)=C\c1ccccc1)c1cccs1	none (no result: KCNQ2 enhance)
O=S(=O)(c1ccc(Cl)cc1)N1CCN(c2nc(-c3cccs3)nc3ccccc23)CC1	none
COc1cccc(/C=N/NC(=O)CSc2ccccc2C)c1OC	none (no result: KCNQ2 enhance)
COc1ccccc1N(CCC#N)C(=O)CSc1ccc2c(c1)OCCO2	none
COCCn1c(SCC(=O)N2CCCc3ccccc32)nc2c(c1=O)SC(C)C2 (centres undefined)	none (no result: KCNQ2 enhance)
O=C(Nc1ccnn1C1CCN(C/C=C/c2ccccc2)CC1)c1ccccc1	none
O=c1[nH]cnc2c1c(-c1ccccc1)cn2-c1ccccc1	none
Cc1ccc(-c2cn(S(=O)(=O)c3cccc4nsnc34)nc2N)cc1	none
COc1cc(C(=S)N2CCOCC2)ccc1OC(=O)c1ccc([N+](=O)[O-])cc1[N+](=O)[O-]	none
Cc1ccc(NC(=S)NC(=O)c2cncc(Br)c2)cc1Cl	KCNQ2 enhance 7.2 | Kir21 conf inh inactive | HEK293 ctr inactive | CHO-K1 Tl ctr 0.8 | KCNQ1 pot spec inactive | KCNQ2 pot conf inactive | Kir21 spec inactive
CCOC(=O)CSc1nc(Cc2ccccc2)nc2ccccc12	none (no result: KCNQ2 enhance) | Kir21 conf inh 70% | HEK293 ctr inactive
CC12CCC(=O)N1C(C(=O)Nc1cc(C(F)(F)F)ccc1N1CCOCC1)CS2 (centres undefined)	none (no result: KCNQ2 enhance)
